Results: PMC5540273 (PLoS ONE, 2017)

Tests used:
AAK1 = settings: concentration: 1 μM, replicates: in singlicate; n = 1
ABL1-nonphosphorylated = settings: concentration: 1 μM, replicates: in singlicate; n = 1
ABL1-phosphorylated = settings: concentration: 1 μM, replicates: in singlicate; n = 1
ABL2 = settings: concentration: 1 μM, replicates: in singlicate; n = 1
ACVR1B = settings: concentration: 1 μM, replicates: in singlicate; n = 1
ACVR1 = settings: concentration: 1 μM, replicates: in singlicate; n = 1
ACVR2A = settings: concentration: 1 μM, replicates: in singlicate; n = 1
p38-alpha = test system: T1, p38-alpha
T1 construct: gene MAPK14
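For %Inh in this document: KINOMEscan kinase panel screen.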
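For Kd in this document: kd values determined as follow-up on hits from a single-replicate KINOMEscan panel screen.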

| SMILES | %Inh (AAK1) | %Inh (ABL1-nonphosphorylated) | %Inh (ABL1-phosphorylated) | %Inh (ABL2) | %Inh (ACVR1B) | %Inh (ACVR1) | %Inh (ACVR2A) | Kd (p38-alpha) | Kd (ZAK) |
| --- | --- | --- | --- | --- | --- | --- | --- | --- | --- |
| Cc1cccc(-c2nc(Nc3cccc(C(N)=O)c3)c3ccccc3n2)n1 [GW876019] | 0% | 25% | 20% | 15% | 83% | 0% | 12% |  |  |
| COC(=O)c1c(-c2ccccc2)c2cc(C(=O)O)ccc2c(=O)n1Cc1ccccc1 | 3% | 77% | 7% | 7% | 9% | 0% | 36% |  |  |
| CN(C)CCN(C)C(=O)c1cc(-c2ccncc2)c(-c2ccc(Cl)c(O)c2)o1.Cl.Cl [SB-710397] | 6% | 2% | 6% | 17% | 0% | 0% | 0% | 740 nM |  |
| CC(=O)Nc1nc2cnc(Nc3cc(NC(=O)c4cccc(CCC#N)c4)ccc3C)nc2s1 | 6% | 94.8% | 29% | 29% | 0% | 0% | 0% |  |  |
| Clc1cc(Cl)cc(Nc2ccnc(Nc3cc(Cl)cc(Cl)c3)n2)c1 [GSK175726] | 0% | 68% | 51% | 29% | 28% | 58% | 0% |  |  |
| Cc1cccc(-c2cc(Nc3ccncc3)c3ccccc3n2)n1 [GSK223675] | 12% | 0% | 0% | 0% | 88% | 0% | 0% |  | > 10000 nM |
| O=C(O)COc1ncnc2cc(-c3ccc4[nH]ncc4c3)sc12 | 52% | 33% | 7% | 0% | 31% | 1% | 4% |  |  |
| Cc1ccc(C(=O)Nc2ccc(Nc3ccnc4cc(-c5ccccn5)ccc34)cc2O)cc1.Cl [GW440146] | 4% | 68% | 31% | 18% | 0% | 0% | 0% |  |  |
| C[C@@H]1CCCCN1c1cc(-c2ccc3c(N)n[nH]c3c2)nc(N)n1 [GSK2258759] | 43% | 0% | 0% | 0% | 0% | 24% | 0% | 2100 nM |  |
| O=C(Nc1ccc2c(c1)OCO2)NC1CCN(c2ccnc(Nc3ccc(F)cc3)n2)C1 (centres unmarked) [GSK1379724] | 12% | 0% | 0% | 9% | 0% | 0% | 0% |  |  |
| Cn1ccc2ncnc(Oc3ccc(NC(=O)Nc4ccccc4)cc3)c21 | 0% | 26% | 0% | 0% | 0% | 0% | 0% |  |  |
| COc1ccccc1CNC(=O)c1cc(C(=O)c2ccccc2C)c[nH]1 [GSK364507] | 2% | 0% | 0% | 21% | 0% | 0% | 0% | 270 nM |  |
| COc1cc2ncnc(Nc3ccc4nc(-c5ccccc5)[nH]c4c3)c2cc1OC.Cl [GW282450] | 6% | 0% | 0% | 5% | 0% | 0% | 0% |  |  |
| O=C(Nc1n[nH]c2cc(-c3cccc(F)c3F)ccc12)C1CC1 [SB-733894] | 100% | 45% | 40% | 0% | 21% | 24% | 17% |  |  |
| Fc1cc(Cl)ccc1Nc1ccnc2cc(I)ccc12 [GW551191] | 11% | 22% | 26% | 29% | 0% | 54% | 0% |  |  |
| Cc1cccc(-c2nc(Nc3ccncc3)c3ccccc3n2)n1 [GW855857] | 2% | 39% | 28% | 22% | 94.3% | 15% | 24% |  |  |
| COc1ccccc1-c1ccc2c(NC(=O)C3CC3)n[nH]c2n1 [SB-711239] | 9% | 0% | 88% | 0% | 18% | 0% | 29% |  |  |
| Cl.c1ccc(-c2n[nH]cc2-c2ccnc(-c3ccc(CN4CCOCC4)cc3)c2)nc1 [GW776245] | 25% | 62% | 61% | 0% | 80% | 7% | 11% |  |  |
| Cl.O=C(Nc1cccc(-c2nn3ncccc3c2-c2ccnc(Nc3cccnc3)n2)c1)c1c(F)cccc1F [GSK312879] | 0% | 0% | 0% | 21% | 0% | 0% | 0% |  |  |
